D1 ag: human D1 receptor agonism; P21728; HEK293 T-REx D1 cells, calcium flux, agonist mode; 360,000 tested, 1% active; activation, % at 2 µM; in the data active = activation above about 30%
Target sequence (P21728 whole entry, looked up): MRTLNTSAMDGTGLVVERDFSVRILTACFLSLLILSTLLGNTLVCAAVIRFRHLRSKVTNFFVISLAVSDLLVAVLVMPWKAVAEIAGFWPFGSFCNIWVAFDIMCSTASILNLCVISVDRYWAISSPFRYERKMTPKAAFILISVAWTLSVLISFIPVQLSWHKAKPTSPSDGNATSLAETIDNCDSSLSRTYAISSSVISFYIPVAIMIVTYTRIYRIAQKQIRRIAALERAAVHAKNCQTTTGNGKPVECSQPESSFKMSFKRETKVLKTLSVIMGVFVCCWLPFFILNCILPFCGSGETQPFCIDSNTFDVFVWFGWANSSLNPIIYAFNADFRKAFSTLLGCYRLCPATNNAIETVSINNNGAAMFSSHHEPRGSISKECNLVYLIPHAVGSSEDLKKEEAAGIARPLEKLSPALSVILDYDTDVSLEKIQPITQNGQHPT
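Tetracycline-induced HEK293 TREx D1 cells, force-coupled to calcium signalling, were dye-loaded with a no-wash calcium kit. Compound was pin-added after a 10 s baseline. Fluorescence was read kinetically at 1 cycle/s for 180 s, with calcium rises flagged as agonism.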
D1 antagonist: blocks dopamine activation of the human D1 receptor | activity change, negative = inhibition, % at 10 µM | HEK293 TREx D1 cells, calcium flux, dopamine EC80; stronger effect = lower value | 360,000 tested, 3.2% active | AID 504652; in the data active = activity change below about -30%
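Tetracycline-induced HEK293 Trex D1 cells, force-coupled to calcium, dye-loaded; compounds added and read 180 s, then EC80 dopamine added and calcium flux tracked kinetically another 180 s.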
Eya2 inh: Eya2 (human) phosphatase inhibition; O00167; recombinant Eya2, OMFP fluorescence dephosphorylation (OMFP is methylfluorescein phosphate); Potency, µM (series often up to 76.9 µM), actives largely listed as inhibitors; 330,000 tested, 0.006% active; AID 488837
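Eya2 (0.2 uM) preincubated 10 min at ambient with compound, then OMFP substrate added at 50 uM; 10 min reaction in 50 mM HEPES pH 7.5, 50 mM NaCl, 5 uM MgCl2, 0.05% BSA, 1 mM DTT. Fluorescence read at Ex 485/Em 525 nm.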
USP2a inh: blocks human ubiquitin-specific protease USP2a | O75604 | USP2 core, Ub-CHOP2 coupled fluorogenic reporter, 485/531 | Potency, µM (doses to about 38.3 µM), usual class: inhibitors | 330,000 tested, 0.01% active
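Cell-free coupled assay: 10nM USP2 core preincubated 30min RT with compound in Tris-HCl pH 8.0/CaCl2/CHAPS buffer, then 25nM Ub-CHOP2 and 25nM reporter substrate; fluorescence (Ex 485/Em 531) read after 60min RT, normalized to NEM inhibition, concentration-response curves fitted.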
D1 potentiator: enhances dopamine response at the human D1 receptor | P21728 | HEK293 TREx D1 cells, calcium flux, dopamine EC20 potentiation | potentiation, % at 10 µM | 360,000 tested, 0.036% active | AID 504651; in the data active = potentiation above about 30%
GALK inh: blocks human galactokinase activity | Purified GALK, Kinase-Glo residual ATP luminescence | Potency, µM (series often up to 57.5 µM), most hits filed as inhibitors | 270,000 tested, 0.007% active | AID 1868
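Compounds were pin-transferred into ATP buffer (35 uM final), then GALK plus galactose (5 nM, 100 uM final) was added. After 1 h at room temperature, Kinase-Glo Plus was added and luminescence read after 10 min.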
Numbers stand for hits; 0 = inactive; ? = inconclusive; - = no result given. In the library only some 3.9% were active in any assay of this set; here they are far more common. Unless noted, calls come from the whole dose curve; as a rule, active = well fitted inhibition curve with a large enough effect; inconclusive = small, poorly fitted or top-dose-only effect, or effect the other way; inactive = flat fitted curve, though single readings scatter.

SMILES | D1 ag | D1 antagonist | Eya2 inh | USP2a inh | D1 potentiator | GALK inh
COc1cc(N2CCCC2)c(OC)cc1/C=C(/C#N)c1ccc(F)cc1 | 0 | 0 | 0 | 0 | 0 | 0
CC(=O)c1ccc(NS(=O)(=O)c2ccc(-n3cccn3)cc2)cc1 | 0 | 0 | - | - | 0 | -
Fc1ccc(C2=NN(c3ccccc3)C(c3ccco3)C2)cc1 (stereo not drawn) | 0 | 0 | 0 | 0 | 0 | 0
COc1cc(O)c(C(CCN2CCCC2)c2ccc3c(c2)OCO3)c(OC)c1 (stereo not drawn) | 0 | 0 | 0 | 0 | 0 | 0
CCOc1ccc(NC(=O)CN2C(=O)COc3ccc(S(=O)(=O)NC4CCCC4)cc32)cc1 | 0 | 0 | - | - | 0 | -
Cc1cccc(C(=O)Nc2ccccc2OCc2cc(=O)n3c(C)csc3n2)c1 | 0 | 0 | - | - | 0 | -
O=C(Nc1nc(-c2ccccc2)nc2ccccc12)c1ccc(F)cc1 | 0 | -58.0 | 0 | 0 | 0 | 0
Cc1nc2ccccc2n1C1CCN(CC(=O)NCc2ccc(F)cc2)CC1 | 0 | -43.4 | 0 | 0 | 0 | 0
CCOC(=O)/C(C#N)=C/N=c1ccc(C)cn1C | 0 | 0 | 0 | 0 | 0 | 0
CCOc1ccccc1C(=O)NCc1ccc2c(c1)CCN2C(=O)c1ccccc1 | 0 | -37.9 | - | - | 0 | -
CCCCn1c(CN(C)Cc2ccccc2)nc2c1c(=O)n(C)c(=O)n2C | 0 | 0 | 0 | 0 | 0 | 0
CCC(Sc1nc2ncccc2o1)C(=O)Nc1cccc(C)c1 (stereo not drawn) | 0 | 0 | - | - | 0 | -
Cc1ccc2c(c1)c(=O)c1ccccc1n2CCCC(=O)Nc1ccc(C)c(C)c1 | 0 | 0 | - | - | 0 | -
O=C(NC(N1CCOCC1)C(Cl)(Cl)Cl)c1ccco1 (stereo not drawn) | 0 | 0 | 0 | 0 | 0 | 0
CC[C@H](C)[C@@H](C(=O)NCCCCCCCCCCC(=O)N1CCN(C(=O)OC(C)(C)C)CC1)n1cc(CCCCCNC(=O)OC(C)(C)C)nn1 | 0 | -31 | 0 | 0 | 0 | -
COc1ccc(N=C2S/C(=C\c3ccc(N4CCOCC4)o3)C(=O)N2CCc2c[nH]c3ccccc23)cc1 | 0 | -30.2 | 0 | 0 | 0 | 0
O=C(NCc1ccco1)C1CCCN(c2nnc(-n3cccc3)s2)C1 (stereo not drawn) | 0 | -39.4 | 0 | 0 | 0 | 0
CCCCNC(=O)C1CCN(c2nc3ccc(C)cc3[nH]2)CC1 | 0 | 0 | - | - | 0 | -
CC1=C(c2ccc(F)cc2)S(=O)(=O)N=C1N1CCC(C(=O)NCCc2ccco2)CC1 | 0 | 0 | - | - | 0 | -
Cn1cc(CCNCc2cn[nH]c2-c2ccc(-c3ccccc3)cc2)cn1 | 0 | 0 | 0 | 0 | 0 | 0
COc1ccccc1N1CCN(C(=S)Nc2ccc(S(=O)(=O)N3CCOCC3)cc2)CC1 | 0 | 0 | 0 | 0 | 0 | 0
O=C(c1ccc(F)cc1)C1CCN(C(=O)Nc2ccc(F)cc2)CC1 | 0 | -30 | 0 | 0 | 0 | -
CCSC1=NC2(CCN(C(=O)NC3CCCCC3)CC2)N=C1c1ccc(C)cc1 | 0 | 0 | - | - | 0 | -
OC(CNc1ccccc1)COc1ccc(OCC(O)CNc2ccccc2)cc1 (stereo not drawn) | 0 | -40 | 0 | 0 | 0 | 0
COc1cc(/C=C/c2nc(C#N)c(NC(C)c3ccccc3)o2)cc(OC)c1OC (stereo not drawn) | 0 | 0 | - | - | 0 | -
SMILES | D1 ag | D1 antagonist | Eya2 inh | USP2a inh | D1 potentiator | GALK inh
c1ccc(CNc2nc(NCc3ccccc3)c3ccccc3n2)cc1 | 38 | -35 | 0 | 0 | 0 | -
CCOC(=O)c1cnn(-c2ccccc2)c1-n1cccc1C(=O)C(=O)Nc1ccc(F)cc1 | 0 | -85 | 0 | 0 | 0 | 0
CC(=O)c1sc2nc(-c3cccs3)cc(C(F)(F)F)c2c1N | 180.0 | 0 | 0 | 0 | 0 | 0
COc1ccc(-c2ccc(NS(=O)(=O)c3ccc(C(C)=O)cc3)cc2)nn1 | 0 | 0 | - | - | 0 | -
CN(C)CCNC(=O)c1sc2nc(-c3ccccc3)cc(C(F)(F)F)c2c1N | 36.7 | 0 | 0 | 0 | 0 | 0
CCOC(=O)c1sc2nc(C)nc(NCCc3ccccn3)c2c1C | 0 | 0 | 0 | 0 | 0 | 0
COc1ccc(CCNC(=O)CCc2c(C)c3cc4c(C)coc4cc3oc2=O)cc1 | 0 | -51 | - | - | 0 | -
CCC(Cc1ccccc1)NC(=O)c1ccc2nc(N3CCC(C)CC3)sc2c1 (stereo not drawn) | 0 | 0 | - | - | 0 | -
CCCCn1c(CN2CCN(c3cccc(Cl)c3)CC2)nc2c1c(=O)n(C)c(=O)n2C | 0 | -31 | 0 | 0 | 0 | 0
COc1ccccc1Cc1nc2ccccc2nc1SCC(=O)NCc1ccc(C)cc1 | 0 | 0 | - | - | 0 | -
CCOC(=O)c1c(NC(=O)COc2ccccc2F)sc2c1CC(C)(C)NC2(C)C | 0 | 0 | 0 | 0 | 36 | -
CC1=C(c2ccc(C)c(C)c2)S(=O)(=O)N=C1N1CCC(C(=O)NC(C)Cc2ccco2)CC1 (stereo not drawn) | 0 | -32 | - | - | 0 | -
CCN(CC)C(=O)c1sc(NC(=O)c2c(OC)cccc2OC)c(C#N)c1C | 0 | -30.1 | 0 | 0 | 0 | 0
COC1=CC(=Cc2c(N)n3nc(CC(=O)N4CCOCC4)sc3nc2=O)C=C(OC)C1=O | 190.7 | 0 | ? | 0 | 0 | 0
COc1ccc(S(=O)(=O)N(CC(=O)NCCSc2ccc(C)cc2)c2ccc(C)cc2)cc1 | 55.9 | 0 | - | - | 0 | -
O=C(Oc1cc(-c2ccccc2)no1)c1cccc(C(F)(F)F)c1 | 0 | 0 | 0 | 0 | 0 | 0
Cc1ccc(C)c(N=Nc2ccc(O)c3ncccc23)c1 | 0 | -71 | 0 | 0 | 0 | 0
COc1cccc(CCNC(=O)c2c(O)nc3c(C)cccn3c2=O)c1 | 0 | 0 | - | - | 0 | -
COc1cccc(N/C(=N/C(=S)Nc2ccc(C)cc2C)Nc2nc(C)cc(C)n2)c1 | 0 | -61 | 0 | 0 | 0 | 0
Cc1ccc(OCC(=O)Nc2ccc(C(=O)OCc3cc(=O)n4ccsc4n3)cc2)cc1C | 0 | 0 | - | - | 0 | -
CCOc1cc(/C=C2\SC(=S)N(Nc3ccccc3)C2=O)ccc1O | 39.7 | -47.2 | ? | 0 | 0 | 0
Cc1ccc(NC(=O)C(c2ccccc2)C2CCCC2)cc1 (stereo not drawn) | 0 | -34.4 | 0 | 0 | 0 | -
Cc1[nH]c(C)c(S(=O)(=O)N2CCN(c3ccc(Cl)cc3)CC2)c1C(=O)N1CCCC1 | 0 | -34 | 0 | 0 | 0 | 0
Cc1ccc2nc3c(cc(C#N)c(=O)n3-c3nnc(SCc4ccc(F)cc4)s3)c(=O)n2c1 | 0 | 0 | - | - | 0 | -
Cn1c(=O)oc2cc(S(=O)(=O)N3CCC(C(=O)N4CCN(c5cccc(Cl)c5)CC4)CC3)ccc21 | 0 | -31.2 | - | - | 0 | -
COC(=O)c1cc2c(=O)c3ccccc3oc2nc1/C=C/N(C)C | 76 | 0 | ? | 0 | 0 | 0
COc1cccc(C(=O)N2CCN(C(=O)C3COc4ccccc4O3)CC2)c1 (stereo not drawn) | 0 | -32.1 | 0 | 0 | 0 | 0

Screens (PubChem)
